rCAG binder = binds r(CAG) RNA repeats; inhibition, % at 3 µM; 1.3% of 370,000 active; r(CAG) RNA repeat, TO-PRO-1 dye displacement fluorescence; AID 651821;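 active = inhibition above the plate cutoff, the mean of all test compounds on that plate plus 3 SD, cut at about 35% in these data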;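 also: 0% = DMSO alone and 100% = 100 µM mitoxantrone as full dye displacement; higher means more dye released from RNA so lower well fluorescence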
MsrA act = bovine methionine sulfoxide reductase A activation. 0.3% of 360,000 active. AID 602163. purified bovine MsrA, absorbance read-out. activation, % at 10.6 µM; in the data active = activation above about 7.5%;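 also: 0% = vehicle and 100% = reference activator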
HGIII-sPLA2 inh = Inhibits HGIII-sPLA2 liposome hydrolysis, primary screen | Q9NZ20 | QFRET BODIPY PC-A2 liposome hydrolysis, fluorescence | inhibition, % at 12.2 µM | 0.56% of 370,000 active | AID 743126;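 active = inhibition above mean plus 3 SD of compounds lying within the high and low control bounds, cut at about 19% in these data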;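 also: 0% = median of test compound wells and 100% = no enzyme DMSO wells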
Target sequence (Q9NZ20 whole entry, looked up): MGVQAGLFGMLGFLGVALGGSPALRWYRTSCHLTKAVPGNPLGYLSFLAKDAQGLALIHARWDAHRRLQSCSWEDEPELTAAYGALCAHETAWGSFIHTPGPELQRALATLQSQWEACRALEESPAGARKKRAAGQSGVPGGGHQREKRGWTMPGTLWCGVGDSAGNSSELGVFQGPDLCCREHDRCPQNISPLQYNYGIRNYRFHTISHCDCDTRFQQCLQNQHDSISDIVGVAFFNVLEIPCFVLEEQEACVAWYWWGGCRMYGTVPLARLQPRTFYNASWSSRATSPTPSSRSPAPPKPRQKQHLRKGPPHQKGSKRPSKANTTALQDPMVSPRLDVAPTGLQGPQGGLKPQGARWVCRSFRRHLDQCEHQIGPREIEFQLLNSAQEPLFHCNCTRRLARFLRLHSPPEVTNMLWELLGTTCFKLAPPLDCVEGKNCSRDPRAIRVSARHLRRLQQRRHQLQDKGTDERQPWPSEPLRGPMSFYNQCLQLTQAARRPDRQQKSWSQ
MsrA inhibitor = inhibits bovine methionine sulfoxide reductase A; inhibition, % at 15.5 µM; purified bovine MsrA, absorbance read-out; 0.75% of 360,000 active; AID 651718; in the data active = inhibition above about 4.5%;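 also: 0% = vehicle wells with enzyme and 100% = reference inhibitor wells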
rCAG binder conf = r(CAG) RNA repeat binding, confirmation; inhibition, % at 3 µM; TO-PRO-1 dye displacement fluorescence; shares compounds with rCAG binder; 70% of 4,300 active;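 active = inhibition above a per-plate cutoff, the mean inhibition of sample wells plus 3 SD, cut at about 35% in these data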;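 also: loss of TO-PRO-1 fluorescence as compound displaces dye from 1x1 AA loop RNA; 0% = DMSO only wells and 100% = 100 µM mitoxantrone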
DNA CAG counter = disrupts DNA CAG TO-PRO-1 complex, flagging rCAG hits; shares compounds with rCAG binder; d(CAG) DNA oligo TO-PRO-1 dye displacement, fluorescence; inhibition, % at 3 µM; 94% of 4,300 active; AID 652068;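 active = inhibition above its plate's cutoff, the mean test-well inhibition plus 3 SD, cut at about 4.8% in these data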;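 also: 0% = DNA dye mix with DMSO and 100% = 100 µM mitoxantrone; hits displace the dye from DNA and so lower well fluorescence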
The depositor's hits bear a star. Compounds with a hit are over-represented: about 2.8% of the library has one in this group of screens.

`O=C1c2ccccc2C(=O)C1c1ccc(Br)cc1` gave rCAG binder 1, MsrA act 0, HGIII-sPLA2 inh -5 and MsrA inhibitor 0.
`Cc1ccc(C)c(C(=O)c2ccccc2NC(=O)c2ccccn2)c1` gave rCAG binder 0, MsrA act -3, HGIII-sPLA2 inh 12 and MsrA inhibitor 2.
Screening COc1ccc(Cl)cc1C(=O)NCCc1ccc(S(=O)(=O)NC(=O)NC2CCCCC2)cc1 returned rCAG binder 41*, MsrA act -6, HGIII-sPLA2 inh -28, MsrA inhibitor 0, rCAG binder conf 31 and DNA CAG counter 8.0*.
`COc1ccc2c(C)c(C(=O)N3CC[C@@H](N4CCC(O)CC4)[C@H](O)C3)oc2c1` gave rCAG binder -6, MsrA act -1, HGIII-sPLA2 inh 4 and MsrA inhibitor -1.
`CCCCNC(=O)C1(C(=O)C2CC2)CC(C(=O)OCC)=NO1` (stereo not drawn) gave rCAG binder 0 and HGIII-sPLA2 inh 1.
Cc1ccc2nc(SCC(=O)Nc3nonc3N)[nH]c2c1 was read as rCAG binder -1, MsrA act -2, HGIII-sPLA2 inh -1 and MsrA inhibitor 1.
For C=CCOc1c(Br)cc(/C=N/Nc2ccc(C(=O)O)cc2)cc1OCC the results were rCAG binder 83*, MsrA act -5, HGIII-sPLA2 inh -43, MsrA inhibitor 3, rCAG binder conf 66* and DNA CAG counter 26*.
For COc1ccc(S(=O)(=O)N(CC(=O)NCc2ccco2)c2ccccc2)cc1 the results were rCAG binder -2, MsrA act -1, HGIII-sPLA2 inh -2 and MsrA inhibitor 2.
Cc1ccc(C)n1NC(=O)c1ccccc1O was read as rCAG binder 36*, MsrA act -5, HGIII-sPLA2 inh 2, MsrA inhibitor 1, rCAG binder conf 22 and DNA CAG counter 13*.
Screening Oc1c(Cl)cc(Cl)cc1/C=C/c1ccc2cccc(O)c2n1 returned rCAG binder 41*, MsrA act -3, HGIII-sPLA2 inh 1, MsrA inhibitor 3, rCAG binder conf 56* and DNA CAG counter 21*.
For COc1cc(/C=C2\SC(=S)N(NS(=O)(=O)c3ccc(C)cc3)C2=O)cc(OC)c1OC the results were rCAG binder 6, MsrA act -1, HGIII-sPLA2 inh -6 and MsrA inhibitor 0.
COc1ccc(/C=C/C(=O)Oc2ccc(/C=N/NC(=O)c3ccccc3)cc2)cc1OC was read as rCAG binder 0, MsrA act -5, HGIII-sPLA2 inh -5 and MsrA inhibitor -1.
Screening CC1CCCC(C)N1c1nnc(N)s1 (stereo not drawn) returned rCAG binder 4, MsrA act -1, HGIII-sPLA2 inh 7 and MsrA inhibitor 0.
For COc1ccccc1/C=C1\SC(=S)N(C(C(=O)O)c2ccccc2)C1=O (stereo not drawn) the results were rCAG binder 67*, MsrA act -6, HGIII-sPLA2 inh -16, MsrA inhibitor 2, rCAG binder conf 67* and DNA CAG counter 27*.
For Cc1ccccc1NC(=O)CN1C(=O)S/C(=C\c2ccc(-c3cc(C(=O)O)ccc3C)o2)C1=O the results were rCAG binder 10, MsrA act -7, HGIII-sPLA2 inh -7 and MsrA inhibitor 0.
For Cc1ccc(/C=N/NC(=O)CSc2nc3ccccc3n2Cc2ccc(Cl)cc2)o1 the results were rCAG binder 5, MsrA act -3, HGIII-sPLA2 inh -5 and MsrA inhibitor 1.
Screening O=C(NC(=S)Nc1ccc(S(=O)(=O)Nc2nccs2)cc1)c1ccccc1 returned rCAG binder 41*, MsrA act 0, HGIII-sPLA2 inh -17, MsrA inhibitor 0, rCAG binder conf 37* and DNA CAG counter 8.9*.
CC(C)[C@H](Nc1nc(-c2ccccc2)nc2c1oc1ccccc12)C(=O)O was read as rCAG binder 58*, MsrA act -1, HGIII-sPLA2 inh -12, MsrA inhibitor 1, rCAG binder conf 42* and DNA CAG counter 11*.
For COC(=O)c1ccc(C)c(NC(=O)CSc2sc3c(O)cc(=O)[nH]c3c2C#N)c1 the results were rCAG binder 61*, MsrA act -4, HGIII-sPLA2 inh -4, MsrA inhibitor 2, rCAG binder conf 45* and DNA CAG counter 20*.
Screening O=C(O)CN1C(=O)/C(=C\c2cc([N+](=O)[O-])ccc2OCc2ccccc2Cl)SC1=S returned rCAG binder 86*, MsrA act -2, HGIII-sPLA2 inh -19, MsrA inhibitor 1, rCAG binder conf 85* and DNA CAG counter 54*.
COc1ccc(C(=O)CCNc2ccc3c(c2)OCCO3)cc1 was read as rCAG binder -4, MsrA act -5, HGIII-sPLA2 inh 0 and MsrA inhibitor -1.
Cc1c(C(=O)OCC(C)C)[nH]c2c1C(=O)CC(c1ccco1)C2 (stereo not drawn) was read as rCAG binder 23, MsrA act -2, HGIII-sPLA2 inh -5 and MsrA inhibitor 2.
`C/C(=N\NC(=O)c1ccc(N(C)C)cc1)c1ccc(C)cc1C` gave rCAG binder 4, MsrA act 1, HGIII-sPLA2 inh 2 and MsrA inhibitor 3.
CC1(C(=O)NS(=O)(=O)c2cccc(C#N)c2)CCN1C(=O)c1ccccc1CCc1ccccc1 (stereo not drawn) was read as rCAG binder 46*, MsrA act -2, HGIII-sPLA2 inh -18, MsrA inhibitor -1, rCAG binder conf 39* and DNA CAG counter 9.5*.
`O=C(O)c1cccc(NC(=S)N/N=C/c2ccccc2OCc2ccc(Br)cc2)c1` gave rCAG binder 80*, MsrA act 2, HGIII-sPLA2 inh 1, MsrA inhibitor 2, rCAG binder conf 85* and DNA CAG counter 55*.

Bioassay records from PubChem BioAssay.
